# MOR-DOR inv ag = inverse agonists of MOR-DOR heterodimerization, primary screen, cell-based, luminescence. Mu-type opioid receptor (Homo sapiens) + Delta-type opioid receptor (Homo sapiens), …. cell-based MOR-DOR heterodimer luminescence, inverse agonism. inhibition, % at 9.3 µM. 340,000 tested, 0.21% active. AID 504357, 2011; in the data active means inhibition above about 22%, passing the limit was not always enough;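 further: 0% = cells with DMSO and 100% = wells without cells with DMSO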
# Target sequence (P35372 whole entry, looked up): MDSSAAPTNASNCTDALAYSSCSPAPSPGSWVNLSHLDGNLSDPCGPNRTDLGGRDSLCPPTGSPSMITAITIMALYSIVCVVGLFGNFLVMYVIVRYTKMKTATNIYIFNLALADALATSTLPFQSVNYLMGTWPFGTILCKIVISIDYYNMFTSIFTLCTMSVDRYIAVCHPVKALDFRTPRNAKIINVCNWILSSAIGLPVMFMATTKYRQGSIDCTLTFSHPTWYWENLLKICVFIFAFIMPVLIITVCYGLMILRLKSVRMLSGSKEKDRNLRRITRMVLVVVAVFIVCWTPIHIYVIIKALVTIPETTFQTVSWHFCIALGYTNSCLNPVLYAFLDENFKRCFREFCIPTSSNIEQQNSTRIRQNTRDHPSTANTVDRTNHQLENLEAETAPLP
# Target sequence (P41143 whole entry, looked up): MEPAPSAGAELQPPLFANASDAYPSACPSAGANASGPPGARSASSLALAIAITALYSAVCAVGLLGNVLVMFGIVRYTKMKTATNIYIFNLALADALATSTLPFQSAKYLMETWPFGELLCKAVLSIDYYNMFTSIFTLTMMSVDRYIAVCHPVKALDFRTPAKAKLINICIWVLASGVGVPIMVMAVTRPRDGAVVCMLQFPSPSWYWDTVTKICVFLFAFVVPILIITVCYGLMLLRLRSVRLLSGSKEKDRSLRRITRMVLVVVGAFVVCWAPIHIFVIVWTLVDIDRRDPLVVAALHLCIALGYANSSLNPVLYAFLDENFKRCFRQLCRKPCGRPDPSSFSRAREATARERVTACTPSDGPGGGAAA
# MOR-DOR ag-1 = agonists of OPRM1-OPRD1 heterodimerization, primary screen, cell-based, luminescence | Mu-type opioid receptor (Homo sapiens) + Delta-type opioid receptor (Homo sapiens), … | cells | 340,000 tested, 0.3% active | activation, % at 9.3 µM;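 further: 0% = vehicle-treated cells and 100% = reference agonist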
# m5-HT2A agonist = mouse Htr2a agonists via beta-arrestin recruitment, primary screen, cell-based, luminescence; CHO-K1 mHTR2A beta-arrestin complementation; percent of 30 µM serotonin response; activation, % at 7.6 µM; 360,000 tested, 0.66% active; AID 624169, 2012;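 active means activation above a run cutoff, the mean activation of all tested compounds plus 3 SD, cut at about 14% in these data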;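 further: 0% = plate median of compound wells and 100% = 30 µM serotonin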
# HTR5A inv ag = HTR5A inverse agonists in luminescence cell assay, primary screen, counter-screen for OPRM1-OPRD1 heterodimer inverse agonist project, full-deck HTS. HTR5A cell line, inverse agonism. inhibition, % at 9.3 µM. 340,000 tested, 0.083% active. AID 504634, 2011; in the data active means inhibition mostly above about 23%, no sharp cut-off; inactive means mostly below about 18%;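 further: 0% = cells with DMSO and 100% = no-cell wells with DMSO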
# HTR5A ag = HTR5A agonists in luminescence cell assay, primary screen, counter-screen for OPRM1-OPRD1 heterodimer agonist project, full-deck HTS | 5-hydroxytryptamine receptor 5A (Homo sapiens), P47898 | cell-based | activation, % at 9.3 µM | 340,000 tested, 0.61% active | AID 504692, 2011; in the data active means activation mostly above about 9.5%, no sharp cut-off; inactive means mostly below about 7.6%;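 further: 0% = cells with vehicle only and 100% = reference agonist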
# MOR-DOR ag-2 = OPRM1-OPRD1 heterodimerization promoters, counter-screen for HTR5A agonist project, cell-based, luminescence; shares compounds with HTR5A ag; U2OS counter-screen cells, complementation luminescence, 3 h; activation, % at 9.3 µM; 800 tested, 13% active; AID 504913, 2011
# HTR5A ag conf = HTR5A agonists, retest of hits, confirmation, cell-based, luminescence | shares compounds with HTR5A ag | HTR5A agonist cell assay | activation, % at 9.3 µM | 800 tested, 17% active; in the data active means activation above about 17%;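 further: 0% = cells with vehicle only and 100% = full reference agonist response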
# Active calls of the source: *; . = no result given. The list is not random: actives were taken first. Their share in the collection is about 1.6%. Unless noted, no stated cut-off is given here; in the data, active means activation above about 18%; inactive means the rest.
SMILES,MOR-DOR inv ag,MOR-DOR ag-1,m5-HT2A agonist,HTR5A inv ag,HTR5A ag,MOR-DOR ag-2,HTR5A ag conf
Fc1ccc(NC(=S)N2CCN(c3ccccn3)CC2)cc1Cl,3,-1,-2,-25,6,.,.
Cc1ccc(Cn2c(=N)n(CC(=O)c3ccccc3)c3ccccc32)cc1,-63,9,-6,-61,21*,11,6
COc1cccc(C2CC(=O)Nc3cc4c(cc32)CCC4)c1 (stereo not drawn),1,0,6,-42,15*,54*,-1
CCC1Nc2ncnc(N3CCOCC3)c2N(Cc2ccc(OC)cc2)C1=O (stereo not drawn),15,-3,-1,-4,3,.,.
COc1ccc(NC(=O)C2CCCN(CCCc3ccccc3)C2)cc1OCC(C)C (stereo not drawn),-33,7,9,-20,16*,7,6
CC(=O)c1ccc(N(CC(=O)NCC2CCCO2)C(=O)CCC(=O)Nc2cc(C)on2)cc1 (stereo not drawn),-11,2,4,-26,14*,3,0
CS(=O)(=O)Nc1nnc(SCC(=O)Nc2cccc([N+](=O)[O-])c2)s1,14,-3,1,-9,4,.,.
COc1ccc(-c2cc(-c3c(O)c(OC)c4occc4c3OC)[nH]n2)cc1,-51,10,7,-39,15*,-1,1
CC(=O)NC(=S)Nc1ccc(NC(=O)COc2ccc(Cl)cc2Cl)cc1,-52,8,-5,-33,27*,0,-3
CN1CCN(C2OC(=O)c3ccccc32)CC1 (stereo not drawn),14,-3,0,-14,5,.,.
Cc1cccc(N(CC(=O)NC2CCCC2)C(=O)c2c(C)noc2C)c1,16,-3,2,-5,1,.,.
CC(OC(=O)c1ccc(Cl)nc1)C(=O)Nc1ccc2c(c1)OCO2 (stereo not drawn),12,-3,8,-53,19*,1,2
CCc1ccc(CN2CCN(c3ncccn3)CC2)cc1,8,-2,8,-6,2,.,.
CC1=C(C(=O)N2CCOCC2)CC(CC(=O)NCc2cccc3ccccc23)C(=O)N1CCCN1CCCC1=O (stereo not drawn),.,.,2,.,.,.,.
COc1ccc(NC(=O)CSc2nc(N)c3cc4c(nc3n2)CCCC4)c(OC)c1,9,-2,0,0,0,.,.
CC(C)C(NC(=O)/C(=C/c1ccco1)NC(=O)c1ccc(Br)o1)C(=O)O (stereo not drawn),11,-2,4,0,0,.,.
COC(=O)C1CCN(CC(=O)N(C)c2c(N)n(Cc3ccccc3)c(=O)[nH]c2=O)CC1,10,-2,6,20,1,.,.
CC(C)C[C@H](NC(=O)N1CC(=O)Nc2ccccc21)C(=O)N[C@@H](Cc1c[nH]c2ccccc12)C(=O)O,16,-3,3,-1,40*,0,-2
O=C(COc1ccccc1)Nc1ccc(-c2nnc(-c3ccco3)o2)cc1,-34,7,9,-30,16*,0,1
O=C(CNC(=O)c1ccco1)Nc1ccc(Cl)cc1,13,-3,-3,-79,21*,-2,3
CCc1ccc2[nH]c(=O)c(CN(Cc3ccc4c(c3)OCO4)Cc3nnnn3C3CCCC3)cc2c1,-48,8,2,3,19*,6,2
O=C(O)c1ccc(-c2nc(-c3ccccc3Cl)cs2)cc1,13,-2,-1,-27,5,.,.
COCCNc1nnc(SCC(=O)c2c[nH]c3ccccc23)s1,2,0,2,-6,2,.,.
CC1(C)Cc2c(C#N)c(SCCC#N)nc(N3CCOCC3)c2CS1,1,0,-1,-8,15*,1,3
Cc1ccc2nc(SCn3nnc4ccccc4c3=O)[nH]c2c1,16,-3,1,15,-4,.,.
SMILES,MOR-DOR inv ag,MOR-DOR ag-1,m5-HT2A agonist,HTR5A inv ag,HTR5A ag,MOR-DOR ag-2,HTR5A ag conf
CC(SC(=S)N(C)Cc1cccs1)C(=O)O (stereo not drawn),11,-2,1,-6,1,.,.
O=[n+]1c2c(n([O-])c3cc(F)c(N4CCCC4)cc31)CCCC2,11,-2,1,-35,15*,1,40*
CN(C)C(=O)c1ccc(NC(=O)COc2cccc3c2OC(C)(C)C3)cc1,19,-4,2,-92,28*,1,38*
CCOC(=O)C(=CNc1cc(OC)ccc1-n1cccc1)C(=O)OCC,-13,3,8,-43,16*,0,5
COc1ccc(S(=O)(=O)N(CC(=O)NCc2ccco2)c2ccccc2OC)cc1,8,-1,4,3,17*,3,2
CN(C)/C=N/c1sc2c(c1C#N)CC(C)(C)NC2(C)C,11,-2,-3,-23,-2,.,.
Cc1nc(NC(=O)CSc2ccc(-c3nc4ccccc4[nH]3)cn2)sc1C,-42,6,2,-21,17*,3,3
CC(=O)NC(Cc1ccccc1)C(=O)NC1CCN(C(=O)c2ccc([N+](=O)[O-])cc2)CC1 (stereo not drawn),7,-1,1,6,-2,.,.
Cc1ccc(S(=O)(=O)N2[C@@H](c3ccc(C(C)(C)C)cc3)C(C(=O)O)=CC[C@H]2c2ccc(Cl)cc2)cc1,11,-2,3,7,-2,.,.
CN(C)C(=O)C1C2NC(=S)N(c3cccc(Cl)c3)C1(C)Oc1ccc(Cl)cc12 (stereo not drawn),15,-3,1,9,-4,.,.
O=S(=O)(c1cnc(Cl)c(Cl)c1)N1CCc2ccccc21,-30,5,-2,-46,16*,121*,-1
Cc1c(C(=O)N2CCOCC2)sc(NC(=O)Cc2ccccc2)c1C#N,16,-3,4,7,-3,.,.
COc1ccc(CNC(=O)C2CCN(S(=O)(=O)c3ccccc3)CC2)cc1,6,-1,1,-50,21*,3,1
NS(=O)(=O)c1ccc(NC(=O)Cn2ncc3c2-c2ccccc2OC3)cc1,-28,5,2,-57,19*,0,4
O=C(NCCc1c[nH]c2ccccc12)c1cc([N+](=O)[O-])cc([N+](=O)[O-])c1,-13,2,9,-252,65*,6,69*
O=S(=O)(Nc1nc(-c2ccco2)c(-c2ccco2)s1)c1ccc(F)cc1F,.,.,7,.,.,.,.
O=C(c1ccc(Cl)c(S(=O)(=O)N2CCCCCC2)c1)N1CCCCC1,17,-5,-4,-5,-3,.,.
COc1ccc(C2C(C(=O)NCc3ccccn3)CCC(=O)N2c2cc(OC)c(OC)c(OC)c2)cc1 (stereo not drawn),1,0,1,3,-1,.,.
COc1ccc2cc3cc(C(=O)Nc4ccc5c(c4)OCCO5)oc3nc2c1,-9,2,-5,-21,25*,4,4
Cc1c(C(=O)c2no[n+]([O-])c2C(=O)c2cnn(C)c2C)cnn1C,-6,1,-2,-22,26*,11,15
